GBA activity up: glucocerebrosidase activity enhancement. 30,000 compounds, 0.44% hits. activation, % at 10 µM. L444P Gaucher fibroblasts, 4-MU-glucoside fluorescence, 3 days. AID 784; in the data active means activation above about 65%;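 further: 0% = vehicle wells and 100% = positive control wells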
Target sequence (P04062 whole entry L483P): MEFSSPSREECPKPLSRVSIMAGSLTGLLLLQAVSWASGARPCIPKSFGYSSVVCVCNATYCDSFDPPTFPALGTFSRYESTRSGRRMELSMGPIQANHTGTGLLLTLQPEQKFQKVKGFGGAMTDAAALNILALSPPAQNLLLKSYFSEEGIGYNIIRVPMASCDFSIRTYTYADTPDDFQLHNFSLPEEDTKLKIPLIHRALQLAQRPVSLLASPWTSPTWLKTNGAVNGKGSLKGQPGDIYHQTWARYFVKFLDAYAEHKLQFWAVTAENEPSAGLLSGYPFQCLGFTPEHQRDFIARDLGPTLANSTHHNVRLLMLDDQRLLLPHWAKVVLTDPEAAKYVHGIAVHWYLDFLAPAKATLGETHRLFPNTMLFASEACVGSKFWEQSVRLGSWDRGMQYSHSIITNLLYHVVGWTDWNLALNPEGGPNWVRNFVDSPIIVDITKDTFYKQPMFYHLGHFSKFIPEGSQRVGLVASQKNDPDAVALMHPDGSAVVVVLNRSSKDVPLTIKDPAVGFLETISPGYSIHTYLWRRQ
Active calls of the source: *. This excerpt belongs to a sample that is enriched for hits.

SMILES | GBA activity up
COc1ccc(-c2csc(NCc3ccco3)n2)cc1 | -32.3
O=C1/C(=N/n2cnnc2)c2ccccc2N1Cc1ccccc1 | -16.5
COC(=O)CSc1nnc(-c2ccco2)n1Cc1ccco1 | -2.5
O=C(CCN1C(=O)c2ccccc2C1=O)Nn1cnnc1 | -5.9
CCOc1cc2[nH]c(=O)n(CC3CCC(C(=O)NC4CCCCC4)CC3)c(=O)c2cc1OCC (configuration not stated) | 5.5
Cc1ccn2cc(C(=O)Nc3ccccc3N3CCOCC3)nc2c1 | 91.6*
O=C(CSc1nnc(-c2ccncc2)n1-c1ccc(Cl)cc1)N1CCOCC1 | -47.2
Cc1ccc(C)c(N(C)S(=O)(=O)c2cccc3nsnc23)c1 | 77.2*
COc1ccc(C(C(=O)NC2CCCCC2)N2CCC3(CC2)OCCO3)cc1 (configuration not stated) | 0.3
COCCCN1C(=O)C(=O)/C(=C(/O)c2ccc(C)cc2)C1c1ccccc1 (configuration not stated) | -9.1
Cc1cc(C)n(CCc2nc3c4ccccc4nc(SCc4ccc(C#N)cc4)n3n2)n1 | -38.0
Cc1cc(C)n2nc3nc(N4CCCCC4)nc(-c4ccco4)c3c2n1 | 21.8
CCOc1ccc(C(=O)NCCN(C)C)cc1 | -8.3
CN(C)C(C(=O)NC1CCCCC1)c1ccc(Cl)cc1 (configuration not stated) | -23.3
Cc1ccc(C)c(S(=O)(=O)C(C#N)c2nc3ccccc3nc2N2CCCC2)c1 (configuration not stated) | 13.4
C=CCN1CCN(C(c2ccccc2)c2nnnn2CCC(C)C)CC1 (configuration not stated) | -3.9
CC1Cc2cc(/C(O)=C3/C(=O)C(=O)N(CCCN(C)C)C3c3ccncc3)ccc2O1 (configuration not stated) | 2.8
CCCn1c2ccccc2c2nnc(SCC(=O)OCC)nc21 | -6.4
CCOC(=O)CC1C(=O)NCCN1C(=O)Nc1ccccc1 (configuration not stated) | 10.2
O=C(O)C(CC(=O)N1CCOCC1)NCc1ccccc1 (configuration not stated) | 3.0
COc1ccc(N(CC(=O)N2CCc3ccccc3C2)S(=O)(=O)c2c(C)nn(C)c2C)cc1 | -9.0
Cc1ccccc1CS(=O)(=O)Cc1ccc(C(=O)NCCCN2CCOCC2)o1 | 23.1
Cc1cc(C)c(S(=O)(=O)N(CC(=O)N2CCCC2)C2CCCCC2)c(C)c1 | -21.2
O=C(NC1=NCCS1)C1CC2CCC1C2 (configuration not stated) | 0.6
COc1cccc(N2CCN(C(=O)CCn3c(=S)[nH]c4cc5c(cc4c3=O)OCO5)CC2)c1 | 14.3
SMILES | GBA activity up
COCCN(CCOC)S(=O)(=O)c1ccc(C(=O)Nc2nnc(C)o2)cc1 | -8.5
COCCCn1c(SCC(=O)OC2CCCCC2)nnc1-c1ccco1 | 65.7*
COc1ccccc1N1CCN(C(=O)Cn2nc(C(F)(F)F)c3c2CCC3)CC1 | -3.6
O=C(CCCn1c(=S)[nH]c2cc3c(cc2c1=O)OCO3)N1CCN(c2ncccn2)CC1 | 79.3*
c1ccc2c(-c3nc(C4CCCCC4)no3)cc(-c3ccncc3)nc2c1 | -4.1
Cc1cccc(OCc2nnc(SCC(=O)NCCc3ccccc3)o2)c1 | 7.8
N#Cc1c2n(c3c(=O)n(Cc4ccccc4Cl)cnc13)CCCCC2 | 68.0*
O=C1Nc2ccccc2C(O)(C(=O)NCc2ccco2)N1c1ccc(Cl)cc1 (configuration not stated) | -29.8
CCCn1c(SCC(=O)N2CCCCC2)nnc1-c1ccco1 | -44.0
CCC(C)Oc1cccc(C(=O)Nc2ccccc2N2CCOCC2)c1 (configuration not stated) | -1.7
N#CCc1ccc(NC(=O)Nc2cccc(Cl)c2)cc1 | 70.1*
COc1ccc(S(=O)(=O)NCC(=O)N(CC(=O)NCC2CCCO2)c2ccccc2C)cc1 (configuration not stated) | 71.6*
CCOc1ccccc1NC(=O)CC1NCCNC1=O (configuration not stated) | 4.0
CC(=O)c1cccc(NC(=O)N2CCCC2C(=O)Nc2ccccc2C)c1 (configuration not stated) | -20.1
c1csc(-c2noc(COc3ccc4c(c3)CCCC4)n2)c1 | -12.9
CC1(C)CC(=O)C=C(Nc2ccc(S(N)(=O)=O)cc2)C1 | 6.5
Cc1cc(C)n(-c2ccc(Cl)c(C(=O)Nc3ccc(-c4nnc5n4CCCCC5)cc3)n2)n1 | -2.5
Cc1ccc(-c2nnn(CC(=O)Nc3ccccc3N3CCOCC3)n2)cc1 | -17.8
COC(=O)n1ccc(C(=O)Nc2ccccc2F)n1 | -22.9
CS(=O)(=O)c1ccc2nc(NC(=O)CCC(=O)c3cccs3)sc2c1 | 0.2
CNC(=O)CN(c1cccc2ccccc12)S(C)(=O)=O | -30.8
COc1ccc(N(CC(=O)NCc2ccco2)S(C)(=O)=O)cc1Cl | -5.0
CCOc1cc2[nH]c(=O)n(CCCCC(=O)NCc3ccco3)c(=O)c2cc1OCC | -5.2
CCCCS(=O)(=O)Nc1ccc(Cc2ccncc2)cc1 | -21.7
CCCCN(C)CCn1c(=S)[nH]c2ccc(N3CCOCC3)cc2c1=O | 57.8
SMILES | GBA activity up
O=C(O)c1ccc2c(c1)C(c1ccccc1)OC2=O (configuration not stated) | 78.3*
O=C(CSc1nnc2c(n1)[nH]c1ccc(F)cc12)OCc1ccccc1 | 76.5*
CCOc1ccccc1C1C(C(=O)Nc2ccccc2OC)=C(C)Nc2nnnn21 (configuration not stated) | 152.5*
Cc1cccc(NC(=O)CSc2ncnc3c2oc2ccccc23)c1 | -9.8
COc1ccc(C(=O)COC(=O)CCCn2c(=O)oc3ccccc32)cc1 | -11.1
COc1ccc(OC)c(C2C3=C(CCCC3=O)Nc3nc4ccccc4n32)c1 (configuration not stated) | -22.8
Cc1cc(C)nc(-n2nc(C)cc2NC(=O)c2cc3ccccc3oc2=O)n1 | 114.0*
O=C(NC1CCCC1)C1CCN(S(=O)(=O)c2cccc3cccnc23)CC1 | 4.1
O=C(CN1C(=O)c2ccccc2S1(=O)=O)NCCSC1CCCCC1 | 811.6*
CC(C)CCNC(=O)CN(C)S(=O)(=O)c1cccc2nsnc12 | 0.3
Cc1ccc(C(C(=O)NC2CCCCC2)N2CCCC2)cc1 (configuration not stated) | 126.8*
COCc1nnc(NC(=O)c2ccc(S(=O)(=O)N3CCCCCC3)cc2)o1 | 2.1
C=CCNC(=O)CCCCC(=O)NCC=C | 2.5
CC(=O)c1ccc2c(c1)Nc1ccccc1S2 | 70.8*
COc1ccccc1NS(=O)(=O)c1cc(Cl)ccc1OC | -7.8
Cc1ccc(C)c(OCC(=O)Nc2nonc2NC(=O)COc2cc(C)ccc2C)c1 | -28.2
Cc1cc(-c2nnc(SCc3cccnc3)o2)no1 | 86.1*
Cn1c(Sc2nc3ccccc3n2C)nc2ccccc21 | -19.8
O=C(CN(CCc1ccccc1)C(=O)CNS(=O)(=O)c1ccccc1)NCC1CCCO1 (configuration not stated) | -6.9
C=CCn1c(N)c(-c2nc3ccccc3n2C)sc1=S | 18.3
c1ccc(-c2nn3c(-c4ccncc4)nnc3s2)nc1 | -22.3
COCCCn1c(SCC(=O)N2CCCCC2C)nnc1-c1ccco1 (configuration not stated) | -3.1
